Compounds with a hit are over-represented: about 1.2% of the library has one in this group of screens.
GSH fluor = GSH bead compound fluorescence profile | GSH beads flow cytometry, compound fluorescence 488/530 nm; stronger effect = higher value | fluorescence (KMESF) at 10 µM | 190,000 compounds, 0.25% hits | AID 1776; in the data active = fluorescence above about 89;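 also: glutathione beads carrying GST-tagged Bcl family fusion proteins plus one bare bead set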
RGS16-Gao = regulators of human RGS16-Galphao interaction; 220,000 compounds, 0.38% hits; bead-based flow cytometry RGS16-Galphao binding, fluorescence; actives lie on both sides; binding response (% of control), % at 10 µM; O15492+P09471;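 also: Galphao activated by GDP with aluminum fluoride before binding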
RGS8-Gao reg = human RGS8-Galphao interaction regulation | P09471 | multiplexed bead flow cytometry, RGS8-Galphao binding; actives lie on both sides | 220,000 compounds, 0.34% hits | response (percent of control binding), % at 10 µM; in the data active = response below about 60% or above about 140%; inactive = in between;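 also: Galphao activated as the GDP aluminium fluoride complex binding bead-coupled RGS8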
Target sequence (P09471 whole entry, looked up): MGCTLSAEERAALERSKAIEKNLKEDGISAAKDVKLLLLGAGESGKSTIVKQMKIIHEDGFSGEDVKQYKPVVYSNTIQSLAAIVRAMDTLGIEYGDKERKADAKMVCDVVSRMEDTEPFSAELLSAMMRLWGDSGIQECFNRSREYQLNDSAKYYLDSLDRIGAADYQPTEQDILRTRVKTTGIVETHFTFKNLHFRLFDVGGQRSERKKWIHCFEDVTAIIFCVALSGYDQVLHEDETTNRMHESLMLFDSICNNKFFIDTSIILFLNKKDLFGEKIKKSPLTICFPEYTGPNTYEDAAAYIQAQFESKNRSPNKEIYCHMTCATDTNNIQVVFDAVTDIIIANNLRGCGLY
Avidin fluor = avidin bead compound fluorescence profile; Avidin beads, compound fluorescence 488/530 nm, flow cytometry; stronger effect = higher value; fluorescence (KMESF) at 10 µM; AID 1775; 220,000 compounds, 0.38% hits; in the data active = fluorescence above about 47
RGS4-Gao reg = modulates binding of RGS4 to human Galphao; P09471; binding response (% of control), % at 10 µM; 220,000 compounds, 0.33% hits; Multiplexed bead flow cytometry; actives lie on both sides; AID 1415; in the data active = binding response below about 49% or above about 150%; inactive = in between;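 also: fluorescent Galphao activated with aluminum fluoride binding bead-coupled RGS4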
RGS7-Gao = modulates binding of RGS7 to human Galphao; P09471; Multiplexed bead flow cytometry; actives lie on both sides; binding response (% of control), % at 10 µM; 220,000 compounds, 0.35% hits; AID 1439; in the data active = binding response below about 49% or above about 150%; inconclusive = no clear call, values can overlap the other calls; inactive = in between;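 also: fluorescent Galphao held in activated GDP-AlF4 state binding bead-coupled RGS7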
RGS-Gao = RGS4-Galphao interaction regulator (human); multiplexed bead flow cytometry, RGS–Galpha-o binding; 1,600 compounds, 99% hits; AID 1504; shares compounds with RGS16-Gao; RGS4–Galpha-o binding response, % at 10 µM;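 also: fluorescently labeled Galpha-o bound to GDP with aluminium fluoride binding biotinylated RGS beads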
Avidin counter = counter-screen: compounds disrupting biotin binding to avidin beads | 1,700 tested, under 10 active | streptavidin beads, fluorescein-biotin binding, flow cytometry | shares compounds with RGS16-Gao | inhibition, % at 10 µM | AID 1783;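 active = inhibition above 50%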;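 also: median green fluorescence of gated singlet beads compared with DMSO control wells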
RGS8-Gao confirm = RGS8-Galphao interaction regulation, single point confirmation. binding response (% of control), % at 10 µM. bead-based flow cytometry RGS8-Galphao binding, fluorescence; actives lie on both sides. AID 1836. 1,700 compounds, 3% hits. shares compounds with RGS16-Gao; in the data active = binding response below about 72% or above about 130%; inactive = in between;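 also: Galphao activated as GDP AlF4 complex before binding bead RGS8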
RGS7-Gao confirm = RGS7-Galphao interaction regulation, single point confirmation; response (percent of control binding), % at 10 µM; 1,700 compounds, 7.8% hits; bead-based flow cytometry RGS7-Galphao binding; actives lie on both sides; shares compounds with RGS16-Gao; in the data active = response below about 75% or above about 130%; inactive = in between;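 also: fluorescent Galphao activated with GDP and aluminum fluoride binding bead-coupled RGS7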
RGS16-Gao conf = RGS16-Galphao interaction regulation, single point confirmation. response (% of control binding), % at 10 µM. 1,700 compounds, 4% hits. shares compounds with RGS16-Gao. bead-based flow cytometry, RGS16-Galphao binding; actives lie on both sides; in the data active = response below about 74% or above about 130%; inactive = in between;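 also: Galphao activated as the GDP aluminium fluoride complex binding bead-coupled RGS16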
RGS4-Gao single = RGS4-Galphao interaction regulation, single point confirmation; shares compounds with RGS16-Gao; RGS4-Galphao binding, multiplexed bead flow cytometry; actives lie on both sides; binding response (% of control), % at 10 µM; 1,700 compounds, 4% hits; in the data active = binding response below about 74% or above about 130%; inactive = in between
RGS19-Gao conf = RGS19-Galphao interaction regulation, single point confirmation. shares compounds with RGS16-Gao. bead-based flow cytometry RGS19-Galphao binding; actives lie on both sides. response (percent of control binding), % at 10 µM. 1,700 compounds, 5% hits. AID 1841; in the data active = response below about 50% or above about 160%; inactive = in between
Target sequence (P09471 whole entry, looked up): as above
Target sequence (P49795 whole entry, looked up): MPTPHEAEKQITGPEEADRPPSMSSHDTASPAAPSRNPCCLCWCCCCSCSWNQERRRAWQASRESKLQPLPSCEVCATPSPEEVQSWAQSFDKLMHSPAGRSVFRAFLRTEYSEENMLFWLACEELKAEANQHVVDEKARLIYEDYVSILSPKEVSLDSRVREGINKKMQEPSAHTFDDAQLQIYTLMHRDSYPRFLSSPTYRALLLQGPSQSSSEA
Each line names hits and unclear results; the compound was inactive in the other large screens (follow-up assays come after a bar, where shown); [ ] = remark or other dose. Unless noted, no rule for the calls is given here.

CC(C)C(=O)N(Cc1ccccc1)c1ccccn1	RGS16-Gao 244[activator], Avidin fluor 116, RGS4-Gao reg 251[activator], RGS7-Gao 208[activator] | Avidin counter inactive | RGS8-Gao confirm inactive | RGS7-Gao confirm inactive | RGS16-Gao conf inactive | RGS4-Gao single inactive | RGS19-Gao conf inactive
CC(C)Cc1nnc(NC(=O)CCC(=O)N2CCN(c3ccccn3)CC2)s1	none
O=C(C1CCN(S(=O)(=O)c2ccc(F)cc2)CC1)N1CCOCC1	Avidin fluor 110, RGS7-Gao 167.6[activator] | RGS-Gao 115.1 | Avidin counter inactive | RGS8-Gao confirm inactive | RGS7-Gao confirm inactive | RGS16-Gao conf inactive | RGS4-Gao single inactive | RGS19-Gao conf inactive
COc1ccc(C(=O)OCC(=O)N2CCCC2=O)c(OC)c1	none
Cn1ccnc1SCC(=O)Nc1ccc2c(c1)OC(F)(F)O2	none
CCC(CC)C(=O)NCCc1ccc(OC)c(OC)c1	none
Cc1nn(-c2ccccc2)c2nc(-c3cccs3)cc(C(=O)NN)c12	Avidin fluor 82, RGS7-Gao 198[activator] | RGS-Gao 115 | Avidin counter inactive | RGS8-Gao confirm inactive | RGS7-Gao confirm inactive | RGS16-Gao conf inactive | RGS4-Gao single inactive | RGS19-Gao conf inactive
CSCC[C@H](NC(=O)COc1ccc(Cl)cc1)c1nc2ccccc2[nH]1	RGS16-Gao 203[activator] | RGS-Gao 112 | Avidin counter inactive | RGS8-Gao confirm inactive | RGS7-Gao confirm inactive | RGS16-Gao conf inactive | RGS4-Gao single inactive | RGS19-Gao conf inactive
Cc1cc(C)c2[nH]c(O)c(N=NC3=NC(=O)CS3)c2c1	RGS16-Gao 269.6[activator], Avidin fluor 124, RGS4-Gao reg 283.0[activator], RGS7-Gao inconclusive (no result: GSH fluor) | Avidin counter inactive | RGS8-Gao confirm inactive | RGS7-Gao confirm inactive | RGS16-Gao conf inactive | RGS4-Gao single inactive | RGS19-Gao conf inactive
Cn1c(CO)cnc1-c1ccccc1	RGS4-Gao reg 151[activator], RGS7-Gao inconclusive (no result: GSH fluor) | Avidin counter inactive | RGS8-Gao confirm inactive | RGS7-Gao confirm inactive | RGS16-Gao conf inactive | RGS4-Gao single inactive | RGS19-Gao conf inactive
O=C(c1cc([N+](=O)[O-])ccc1N1CCOCC1)N1CCOCC1	none
O=C(CC(C(=O)N1CCc2ccccc21)n1ccnc1)NCc1ccccc1 (configuration not stated)	RGS8-Gao reg 143[activator] | RGS-Gao 115 | Avidin counter inactive | RGS8-Gao confirm inactive | RGS7-Gao confirm inactive | RGS16-Gao conf inactive | RGS4-Gao single inactive | RGS19-Gao conf inactive
CC(Oc1ccccc1)C(=O)N/N=C/c1ccccn1 (configuration not stated)	none
Cc1onc(-c2ccccc2Cl)c1C(=O)NCc1cccs1	none
Nc1nc(N2CCN(C(c3ccccc3)c3ccccc3)CC2)n[nH]1	RGS8-Gao reg 57.0, RGS7-Gao 39.1 | RGS-Gao 82.0 | Avidin counter inactive | RGS8-Gao confirm inactive | RGS7-Gao confirm inactive | RGS16-Gao conf inactive | RGS4-Gao single inactive | RGS19-Gao conf inactive
Cc1ccc(CNC(=O)C(C(=O)NCc2ccc(C)o2)c2ncc(C(F)(F)F)cc2Cl)o1	none
CC(=O)c1ccc(NC(=O)C(C)N2CCN(C/C=C/c3ccccc3)CC2)cc1 (configuration not stated)	GSH fluor 246, RGS4-Gao reg 161.7[activator], RGS7-Gao 150.8[activator] | Avidin counter inactive | RGS8-Gao confirm inactive | RGS7-Gao confirm inactive | RGS16-Gao conf inactive | RGS4-Gao single inactive | RGS19-Gao conf inactive
CCOC(=O)CCCc1c[nH]c2ccccc12	none
CCOc1ccc2nc(NC(=O)C(NS(=O)(=O)c3cccc4nsnc34)C(C)C)sc2c1 (configuration not stated)	RGS4-Gao reg 153[activator] | Avidin counter inactive | RGS8-Gao confirm inactive | RGS7-Gao confirm inactive | RGS16-Gao conf inactive | RGS4-Gao single inactive | RGS19-Gao conf inactive
CCN1CCN(Cc2cc(=O)oc3ccc(Cl)cc23)CC1	RGS8-Gao reg 144[activator] | RGS-Gao 108 | Avidin counter inactive | RGS8-Gao confirm inactive | RGS7-Gao confirm inactive | RGS16-Gao conf inactive | RGS4-Gao single inactive | RGS19-Gao conf inactive
O=C(CCl)Nc1ccc(N2CCCCCC2)cc1	none
O=C(CCn1c(=S)oc2ccccc21)Nc1cccc(O)c1	RGS16-Gao 12, RGS8-Gao reg 15, RGS4-Gao reg 22, RGS7-Gao 9.9 | Avidin counter inactive | RGS8-Gao confirm inactive | RGS7-Gao confirm inactive | RGS16-Gao conf inactive | RGS4-Gao single inactive | RGS19-Gao conf inactive
CN(C)S(=O)(=O)N1C(=O)c2ccccc2C1=O	RGS7-Gao inconclusive (no result: GSH fluor)
O=C(/C=C/c1ccc2c(c1)OCO2)Nc1nc(-c2ccc(F)cc2)cs1	RGS16-Gao 183[activator] | RGS-Gao 82 | Avidin counter inactive | RGS8-Gao confirm inactive | RGS7-Gao confirm inactive | RGS16-Gao conf inactive | RGS4-Gao single inactive | RGS19-Gao conf inactive
Oc1ccc(/C=C/c2nc(-c3ccccc3O)n(-c3ccccc3)n2)cc1	none
CCC(CC)NC(=O)c1cccc([N+](=O)[O-])c1C	RGS16-Gao 237[activator] | RGS-Gao 116 | Avidin counter inactive | RGS8-Gao confirm inactive | RGS7-Gao confirm inactive | RGS16-Gao conf inactive | RGS4-Gao single inactive | RGS19-Gao conf inactive
Cn1nnc(NC(=S)NC(=O)Cc2ccccc2)n1	RGS7-Gao inconclusive
CCOC(=O)C(C(=O)OCC)C1OC(=O)c2cc3c(cc21)C(=O)OC3C(C(=O)OCC)C(=O)OCC (configuration not stated)	Avidin fluor 200, RGS7-Gao 359[activator] | RGS-Gao 141 | Avidin counter inactive | RGS8-Gao confirm inactive | RGS7-Gao confirm inactive | RGS16-Gao conf inactive | RGS4-Gao single inactive | RGS19-Gao conf inactive
